Assay outcomes: PubChem BioAssay, Broad Institute
Shown are actives, neighbours in structure and some others; about 3.4% of the full set was active somewhere.
Ecoli rRNA inh – selective bacterial rRNA inhibition in E. coli. E. coli WT GFP vs humanized-ribosome RFP mutants, fluorescence, 24 h; active compounds read low; DMSO median 0, no signal -100. GFP signal change (wild-type ribosome), % (test concentration not listed). actives 1.6% (n = 350,000). AID 720706;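 active means significant combined selectivity score with lowered wild-type GFP, culture density cut under 30%, mutant RFP and density less affected; inactive means any of these conditions unmet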
EWS-Fli inh – EWS/Fli transcriptional activity inhibition; A673 NR0B1-luciferase reporter, viability-normalised; inhibition, % at 12.6 µM; actives 0.67% (n = 350,000);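 active means mean inhibition of at least 50% after viability correction, with every replicate also passing that limit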;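 further: firefly luciferase signal divided by Alamar Blue viability fluorescence both relative to DMSO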
PGC1a acetyl inh – PGC1a acetylation modulation, inhibitor mode | actives 0.17% (n = 350,000) | inhibition, % at 15.6 µM | AID 651687 | U2OS PGC1a acetylation, AlphaScreen anti-acetyl-lysine; with virally co-expressed GCN5 acetyltransferase;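 active means every replicate shows inhibition of at least 40%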;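 further: 0% = neutral control wells and 100% = positive control wells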
PAX8 inh HTS – inhibitors of PAX8 transcriptional activity in RMG-I cells; RMG-I TPO-luciferase reporter, SteadyGlo, 24 h; inhibition, % at 12.6 µM; actives 1.2% (n = 360,000);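 active means mean replicate inhibition at least 60% with every replicate also reaching 60%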;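 further: luciferase light reporting Pax8 driven TPO promoter activity; plate controls were median of neutral control wells for no effect and mitoxantrone controls for full effect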
LGR2 antag – inhibitors of bursicon-induced Drosophila LGR2 receptor cAMP signaling. HEK293 LGR2, CRE-luciferase, bursicon-stimulated, 4 h. actives 0.35% (n = 380,000). inhibition, % at 9.99 µM;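 active means drop in luminescence signal, shown as inhibition above about 50% in the replicate tests, limit read from the data, passing the limit was not always enough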;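 further: agonist challenge used bursicon conditioned medium at about half maximal strength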
SIRT5 block – sirtuin-5 (human) deacylase inhibition | Q9NXA8 | Purified SirT5, succinyl-peptide AMC, trypsin-coupled fluorescence | inhibition, % at 15 µM | actives 1.1% (n = 330,000) | AID 652115; in the data active means inhibition above about 15%
Target sequence (Q9NXA8 whole entry, looked up): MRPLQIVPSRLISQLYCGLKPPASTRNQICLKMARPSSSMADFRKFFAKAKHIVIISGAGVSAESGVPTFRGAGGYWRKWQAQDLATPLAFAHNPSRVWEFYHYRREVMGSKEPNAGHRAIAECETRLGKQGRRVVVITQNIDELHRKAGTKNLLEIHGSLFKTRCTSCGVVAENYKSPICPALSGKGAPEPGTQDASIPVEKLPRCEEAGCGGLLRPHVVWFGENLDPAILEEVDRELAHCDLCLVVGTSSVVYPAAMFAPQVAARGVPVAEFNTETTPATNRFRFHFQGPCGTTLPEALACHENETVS
The depositor's hits bear a star; ? = inconclusive; / = no result shown; ! = repeats disagree.

SMILES	Ecoli rRNA inh	EWS-Fli inh	PGC1a acetyl inh	PAX8 inh HTS	LGR2 antag	SIRT5 block
O=C(Nc1ccc(-c2ccccc2)cc1)[C@H]1[C@H](CO)[C@H]2Cn3c(cccc3=O)[C@H]2N1CC1CCCCC1	2	8	/	/	22	102*
CCC1(c2ccc(F)cc2)NC(=O)N(CC(=O)Nc2cccc(S(=O)(=O)N3CCCCC3)c2)C1=O (stereo not drawn)	-5	10	-36	/	10	15*
C[C@H]1CN(C)C(=O)c2cc(N(C)C)ccc2O[C@@H]1CN(C)C	0	/	/	/	/	/
CC(C)CC#Cc1ccc([C@H]2[C@H](CO)N3CCCCN(C(=O)NC4CCCC4)C[C@@H]23)cc1	-59	12	-9	2	-10	17*
CCC(=O)N[C@@H]1CC[C@@H](CCn2cc(CN(C)C)nn2)O[C@H]1CO	-1	-1	0	-1	-14	-4
COc1ccc(CN2[C@H](CO)[C@H]3c4ccccc4NC[C@H]32)cc1	2	48	11	96*	29	2
CNC[C@@H](CC1CCCCC1)NC[C@H](CC(C)C)NCCc1cccc(C(F)(F)F)c1	-54	49	88*	113*	103*	/
Cc1cccc(-c2ccc([C@@H]3[C@H](CO)N4CCCCN(S(=O)(=O)c5ccccc5C)C[C@@H]34)cc2)c1	-43*	49	-22	-13	5	-1
O=C(Nc1cccc(Cl)c1)c1ccc(Cn2cc(Cl)cn2)cc1	-26*	-11	-8	-26	-22	/
C[C@@H]1CN([C@@H](C)CO)C(=O)c2cc(C#CC3(O)CCCC3)cnc2O[C@@H]1CN(C)C(=O)C1CC1	5	-9	3	/	1	/
O=C(c1cc(-c2ccccc2Cl)nc2ccc(Br)cc12)N1CCN(c2ccccn2)CC1	7	/	-17	-2	68*	-2
CCCCNc1c(-c2cccc(-c3cc(C(C)=O)cs3)c2)nc2ccc(C)cn12	-3	9	-2	37	?	/
COc1ccccc1C#Cc1ccc([C@@H]2[C@@H](CO)N3CCCCN(C(=O)C4CCCC4)C[C@@H]23)cc1	/	3	-19	22	/	10
COc1cccc(C#Cc2ccc([C@@H]3[C@H](CO)N4C(=O)CN(C(=O)c5ccccc5)C[C@@H]34)cc2)c1	-8	-2	-4	69*	4	5
O=C(c1cc(COc2ccc(F)cc2F)on1)N1CCCC(c2ccccc2)C1 (stereo not drawn)	-22*	-36	9	-21	/	2
COCC(=O)N1CC2(CCN(Cc3ccccc3)CC2)c2c([nH]c3cc(OC)ccc23)[C@H]1CO	3	-2	-6	/	-2	-4
CNC(=O)C[C@H]1CC[C@H]2[C@H](COc3ccc(NC(=O)c4cc(F)cc(F)c4)cc3C(=O)N2C)O1	0	-2	2	-10	0	-2
C[C@@H]1CCCCO[C@H](CN(C)C(=O)c2ccccc2)[C@H](C)CN([C@@H](C)CO)C(=O)c2cc(NC(=O)Nc3ccc(C(F)(F)F)cc3)ccc2O1	-3	10	17	87*	0	-2
CNC[C@H]1Oc2cc(C#Cc3ccccc3F)ccc2S(=O)(=O)N([C@H](C)CO)C[C@@H]1C	1	-1	8	-19	3	-1
C[C@@H]1CN([C@@H](C)CO)C(=O)c2cc(NC(=O)Nc3ccccc3)ccc2O[C@@H](C)CCCCO[C@H]1CN(C)Cc1ccc(Cl)c(Cl)c1	1	-7	5	81*	/	/
COc1cccc(Nc2nc(N)nc(CCl)n2)c1	-3	59*	3	97*	-40	0
C[C@H]1CCCCO[C@@H](CN(C)C(=O)Nc2ccc(C(F)(F)F)cc2)[C@@H](C)CN([C@@H](C)CO)C(=O)c2cc(NC(=O)CCC(F)(F)F)ccc2O1	3	8	12	50	?	-4
O=Cc1c(OCc2ccccc2)ccc2ccccc12	-37*	-159	32	-174	-51	2
C[C@@H]1CCCCO[C@@H](CN(C)Cc2ccncc2)[C@H](C)CN([C@@H](C)CO)C(=O)c2cc(NC(=O)CCC(F)(F)F)ccc2O1	2	-3	29	3	12	-6
CC(C)(CC(=O)O)CC(=O)NCc1c(Cl)cccc1Sc1ccc(Cl)cc1	-40*	-6	4	20	-1	5
SMILES	Ecoli rRNA inh	EWS-Fli inh	PGC1a acetyl inh	PAX8 inh HTS	LGR2 antag	SIRT5 block
CC(C)NC(=O)Nc1ccc2c(c1)C(=O)N([C@H](C)CO)C[C@@H](C)[C@H](CN(C)C(=O)Nc1ccc(C(F)(F)F)cc1)OCCCC[C@H](C)O2	-2	11	-2	-8	5	6
CO[C@@H]1CN(C)C(=O)c2ccc(NC(=O)Nc3ccc(Cl)cc3)cc2OC[C@H](C)N(C(=O)Nc2c(C)noc2C)C[C@@H]1C	-5	-12	2	3	-10	-1
Cc1cc(C)c2nc(Cl)c(CN(Cc3ccco3)C(=O)Nc3ccccc3C)cc2c1	-12	56*	8	/	-11	-2
O=C(NC(=S)N1CCCCC1)c1cccs1	/	/	/	0	3	/
O=C([C@H]1[C@H](CO)[C@H]2Cn3c(cccc3=O)[C@H]2N1CCC(F)(F)F)N1CCCCC1	3	-4	/	/	6	10
CCS(=O)(=O)NCC[C@H]1CC[C@H](NC(=O)C2CCC2)[C@@H](CO)O1	0	4	11	2	-9	3
COc1ccc(S(=O)(=O)N(C)C[C@@H]2Oc3ccc(NC(=O)CCC(F)(F)F)cc3C(=O)N([C@H](C)CO)C[C@H]2C)cc1	0	1	8	4	10	34*
O=C1OCCC1Sc1nnc(-c2ccc(Cl)cc2Cl)o1 (stereo not drawn)	1	49	9	53	74*	/
Cc1cccc(CN(C)C[C@H]2OCc3cnnn3CCCC(=O)N([C@@H](C)CO)C[C@H]2C)c1	0	5	-5	/	8	/
COc1ccc(C=NNc2ccc([N+](=O)[O-])cc2S(=O)(=O)Nc2ccccc2C(=O)O)cc1OC	-23*	-7	-5	-4	-23	/
C[C@@H]1CN([C@@H](C)CO)C(=O)Cc2cc(NC(=O)Nc3ccc(C(F)(F)F)cc3)ccc2O[C@H]1CN(C)CC1CCCCC1	-9	59*	-18	-34	4	-8
